# USP30 block: inhibitors of human USP30 deubiquitinase | purified USP30, Ub-rhodamine cleavage fluorescence | hit rate 5.3% among 47,000 | inhibition, % at 25 µM
# OTUD3 inh: inhibitors of human OTUD3 deubiquitinase; OTU domain-containing protein 3 (Homo sapiens), Q5T2D3; purified OTUD3, Ub-rhodamine fluorescence, 2 h; inhibition, % at 25 µM; hit rate 0.7% among 47,000
# USP17 block: inhibitors of human USP17 deubiquitinase; hit rate 6.5% among 47,000; inhibition, % at 50 µM; Ubiquitin carboxyl-terminal hydrolase 17-like protein 5 (Homo sapiens), A8MUK1; purified USP17, Ub-rhodamine cleavage fluorescence, 3 h
# Target sequence (A8MUK1 whole entry, looked up): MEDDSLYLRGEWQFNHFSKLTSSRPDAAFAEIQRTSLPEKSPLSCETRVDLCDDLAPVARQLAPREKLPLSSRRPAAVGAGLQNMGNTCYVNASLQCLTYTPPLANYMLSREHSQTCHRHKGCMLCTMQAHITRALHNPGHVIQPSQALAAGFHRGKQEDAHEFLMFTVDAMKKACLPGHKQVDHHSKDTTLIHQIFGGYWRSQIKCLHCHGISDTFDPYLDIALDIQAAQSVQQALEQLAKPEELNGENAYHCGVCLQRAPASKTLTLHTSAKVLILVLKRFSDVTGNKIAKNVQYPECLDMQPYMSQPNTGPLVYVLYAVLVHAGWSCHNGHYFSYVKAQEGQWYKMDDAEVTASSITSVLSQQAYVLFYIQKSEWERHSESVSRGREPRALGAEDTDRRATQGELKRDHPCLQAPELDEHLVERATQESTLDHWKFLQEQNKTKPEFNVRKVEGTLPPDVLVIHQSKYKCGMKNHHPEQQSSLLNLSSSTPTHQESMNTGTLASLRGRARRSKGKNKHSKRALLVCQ
# USP28 block: inhibitors of human USP28 deubiquitinase; Ubiquitin carboxyl-terminal hydrolase 28 (Homo sapiens), Q96RU2; purified USP28, Ub-rhodamine cleavage fluorescence, 30 min; inhibition, % at 25 µM; hit rate 3% among 47,000; AID 1645857, 2021
# * = called active by the depositor; i = inactive; . = no result shown. Compounds with a hit are over-represented: about 11% of the library has one in this group of screens. No stated cut-off is given here; in the data, active means inhibition above about 30%; inactive means the rest.
SMILES,USP30 block,OTUD3 inh,USP17 block,USP28 block
Cc1ccc(S(=O)(=O)N2CCC3(CC2)COCCN(c2ncccn2)C3)cc1,0.1,4.8,-1.6,1.1
COc1ccc(Cl)cc1NC(=O)CCC(=O)N1CCCn2nc(C)cc21,-20.0,-1.4,0.0,-0.1
CC1=C(c2ccc(C)c(C)c2)S(=O)(=O)NC1=NCC(=O)Nc1ccc(F)cc1F,3.1,-0.5,48.4*,6.4
O=C(Nc1ccccc1)C(C(=O)Nc1ccccc1)c1ccccc1,31.5*,0.6,-1.5,14.1
COc1cccc(NC(=O)C2C3C=CC4(O3)C2C(=O)N(CCc2ccccc2Cl)C4C(=O)NC2CCCCC2)c1 (centres undefined),38.7*,31.8*,38.7*,-1.4
COc1cnc(CSc2ncccn2)cc1OCC(=O)Nc1c(C)cc(C)cc1C,0.0,-2.4,-23.3,-8.9
Cc1ccc(Cn2c(=O)c3ncccc3n(CC(=O)NCc3ccc(F)cc3)c2=O)cc1,84.0*,45.2*,76.6*,78.4*
O=C(NCc1cccnc1)c1csc(Cc2ccccc2Cl)n1,14.2,2.2,6.5,27.3
COc1cccc(C(=O)N2CCC[C@@H](Cn3nnc4c(=O)[nH]c(C)nc43)C2)c1,19.5,13.6,20.0,16.3
COc1ccc(C2Nc3ccccc3C(=O)N2c2ccc3c(c2)OCO3)cc1O (centres undefined),14.5,9.7,45.2*,12.8
COc1cccc2cc(C(=O)Nc3nc(-c4ccncc4)cs3)oc12,31.1*,32.3*,31.3*,15.1
COc1ccccc1OCc1nnc(SCC(=O)c2ccc(F)cc2)n1C,0.4,0.0,-0.1,-3.8
Cc1ccc(CNC(=O)Cn2c(=O)c3sccc3n(CC(=O)Nc3ccc4c(c3)OCCO4)c2=O)cc1,.,-8.4,59.6*,.
Cc1ccc(-c2ncc(C(=O)NC(C)c3ccccn3)c(-c3ccncc3)n2)cc1 (centres undefined),-141.2,-32.3,-42.3,-36.9
Cc1nc2cc(-c3noc(-c4ccccn4)n3)ccc2n(C2CCCC2)c1=O,-30.2,0.2,-2.4,-5.8
CCCCc1nc2sc3c(SCC(=O)Nc4ccc(OC)cc4)ncnc3c2c2c1CCC2,47.6*,14.5,24.8,28.5
Fc1cccc(-c2nnc3ccc(SCc4ccccn4)nn23)c1,30.2*,15.1,22.7,11.7
COc1ccc(NC(=O)COC(=O)C2CC(=O)N(c3ccc(F)cc3)C2)cc1 (centres undefined),-2.1,-5.7,-7.9,2.5
O=C(c1cccnc1)c1c(N2CCOCC2)[nH]c(=O)c2ccccc12,.,-2.6,37.2*,.
O=C1CC(C(=O)Nc2cccc(Cl)c2)c2ccc(F)cc2N1 (centres undefined),-4.6,-7.8,-5.2,14.7
COc1cccc2c1C(=O)c1ccc3c(c1C2=O)C(=O)CC(C)(O)C3 (centres undefined),21.5,-0.9,62.2*,0.3
O=C(COc1ccc2ccccc2c1)N1CCN(c2ccccn2)CC1,9.2,-0.5,-5.8,-11.8
Cc1ccc(N2CC[C@@H]3[C@@H]2CCN3C(=O)c2ccoc2)nn1,-7.3,3.5,-17.5,-1.7
CC(C)n1ncc2c(C(=O)NCCc3ccc(Cl)cc3)cc(C3CC3)nc21,-88.4,-6.3,-27.1,38.5*
Cc1cc(=O)n2[nH]c(CNc3cccc(Cl)c3)nc2n1,-19.1,4.8,-13.6,0.1
SMILES,USP30 block,OTUD3 inh,USP17 block,USP28 block
Cn1cc2cccc(NC(=O)c3ccc(F)cc3)c2n1,-3.1,-8.6,86.6*,9.0
CCc1c(C)c(C#N)c2nc3ccccc3n2c1N1CCN(C2CCCC2)CC1,23.1,1.7,61.9*,11.9
N#C/C(=C\c1c(-c2ccccc2)nc2sccn12)c1ccccc1,26.9,8.4,6.9,27.6
COc1cc(-c2cc(-c3ccccc3Br)nc(N)c2C#N)cc(OC)c1OC,-40.0,-16.4,-7.3,-21.6
CC(C)Cn1c(=O)c2sccc2n2c(CCC(=O)NCCc3ccccc3)nnc12,-6.0,-3.2,-2.1,-3.9
CCOc1ccccc1NC1c2ccccc2C(=O)N1c1cccnc1 (centres undefined),-7.9,-9.9,43.4*,1.0
O=C(COc1ccc(Cl)cc1)N1CCC(c2c[nH]c3ccccc23)(c2c[nH]c3ccccc23)CC1,39.4*,24.8,.,5.0
Cc1cccc(N2C(=O)/C(=C\c3ccc4c(c3)OCCO4)c3ccccc3C2=O)c1,5.7,-8.3,54.9*,13.0
COc1ccccc1N1CCn2c(nc3cc(NS(C)(=O)=O)ccc32)C1,8.1,0.1,40.2*,0.3
Clc1ccc(CN=C(Nc2ccccc2)NC2CC2)c(Cl)c1,30.8*,8.5,5.4,24.7
O=C1CCCN1c1ccc(OCC(=O)N2CCCc3ccccc32)cc1,11.1,-1.5,-6.9,-4.5
COc1cccc(CNC(=O)C2CCCN(c3nnc(N4CCCC4=O)s3)C2)c1OC (centres undefined),9.3,0.5,-7.3,-16.5
COc1ccc(NC(=O)Nc2nnc(CC(=O)N3CCOCC3)s2)c(OC)c1,15.2,9.2,6.6,13.2
CCN1CCN(C(=O)c2cc(-c3ccccc3)cn2C)CC1,7.5,7.0,-1.9,-3.3
CCN(c1ccc(NC(=O)CSc2nnc(-c3ccccc3)n2-c2ccc(OC)c(OC)c2)cc1)C(C)C,46.3*,20.8,63.1*,40.9*
O=C(Nc1ccccn1)N1C[C@@H]2c3nccn3-c3ccccc3[C@@H]2C1,34.0*,13.2,13.7,8.6
CCNc1nc(NCCc2cccs2)c2cnn(C)c2n1,-19.0,-14.7,-24.5,-14.5
O=C(NCc1ccncc1)C1CCN(c2cncnc2N2CCCCC2)CC1,-42.2,-13.5,-12.2,51.5*
O=C(c1ccc(F)cc1)N(c1ccccn1)c1ccccn1,10.8,8.5,8.9,5.5
O=C(CN1CCOCC1)Nc1nc(-c2ccc3c(c2)CCN3C(=O)C2CC2)cs1,-7.3,-3.3,0.0,-7.4
CCN1CCN(C(=O)CCCN(c2ccccc2)S(C)(=O)=O)CC1,35.0*,15.2,62.1*,22.1
COc1ccc(-n2cc(-c3ccccc3)c3c(NC4CC4)ncnc32)cc1,4.2,-1.2,4.6,6.8
O=C(Cc1nnc(-c2cnccn2)o1)Nc1ccc(F)c(Cl)c1,16.5,4.2,13.2,14.0
CCC1CCCCN1C(=O)c1cc2c(=O)n3ccccc3nc2n1Cc1ccccc1 (centres undefined),30.5*,10.5,9.3,15.2
O=C(c1cccc(F)c1)N1CCC2(CC1)CCN(c1cccnc1)C2=O,-4.2,-5.7,-18.8,-5.8
O=C(CCSCc1ccccc1F)NCCc1ccccc1,-0.2,-1.3,3.5,3.2

# Screening data (PubChem)
